The values below come from PubChem BioAssay (EPA / NIEHS).

The source made the active and inactive calls. How the source made its calls: active means hit-call score of the fitted dose curve at least 0.9, where 1 is the maximum; inactive means score below 0.9.

Assay [1] deals with Bile acid receptor (Homo sapiens) (UniProt Q96RI1). Nature of the assay: ATG_IR1_CIS: Attagene CIS-FACTORIAL HepG2 Assay for human Nuclear Receptor Subfamily 1 Group H Member 4 (NR1H4), IR1 submotif (AID 2282946). The following applies: IR1 reporter transcription, actives raise or lower the signal. The procedure, abridged: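 Transient MRTU transfection, HepG2; 24 h dosing; RNA → RT-PCR → 6-FAM primer extension → HpaI digest → capillary electrophoresis fluorescence. Gain/loss of signal fitted relative to DMSO.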
Bile acid receptor (Homo sapiens), sequence (Q96RI1 whole entry, looked up): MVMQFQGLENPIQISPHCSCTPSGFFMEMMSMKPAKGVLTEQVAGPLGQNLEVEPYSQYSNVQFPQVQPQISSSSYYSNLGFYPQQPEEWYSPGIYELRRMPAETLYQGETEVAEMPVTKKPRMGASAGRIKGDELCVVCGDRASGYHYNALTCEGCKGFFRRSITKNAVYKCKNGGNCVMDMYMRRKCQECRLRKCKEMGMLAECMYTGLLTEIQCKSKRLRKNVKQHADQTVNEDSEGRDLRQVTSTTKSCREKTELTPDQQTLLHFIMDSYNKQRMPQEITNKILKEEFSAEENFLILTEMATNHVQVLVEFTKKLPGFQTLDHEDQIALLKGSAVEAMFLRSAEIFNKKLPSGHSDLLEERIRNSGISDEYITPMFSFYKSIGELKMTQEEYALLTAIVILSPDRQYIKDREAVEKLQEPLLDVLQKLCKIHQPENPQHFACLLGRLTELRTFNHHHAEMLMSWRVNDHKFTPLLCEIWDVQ

Assay [2] can be described thus: ATG_ISRE_CIS: Attagene CIS-FACTORIAL HepG2 Assay for human Interferon Regulatory Factor 1 (IRF1) binding to an Interferon-Stimulated Response Element (ISRE) (AID 2282948). The following applies: HepG2 ISRE cis-reporter (Attagene), mRNA transcription readout; actives raise or lower the signal. In a few lines:
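Transiently transfected HepG2 cells carrying cis-element reporter units, dosed 24 hours. Reporter mRNA quantified by RT-PCR, fluorescent primer extension, HpaI digestion and capillary electrophoresis. Bidirectional fitting relative to DMSO.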

A short description of assay [3]: ATG_M_32_CIS: Attagene CIS-FACTORIAL HepG2 Assay for M32 Transcription Factor (Internal Marker) (AID 2282949).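 Further: background control marker of the multiplexed CIS panel rather than a real target.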 The note with it: HepG2 Attagene cis-factorial M32 reporter, mRNA; actives raise or lower the signal. In a few lines:
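Internal background marker read-out: RT-PCR/capillary electrophoresis fluorescence of reporter transcripts from transiently transfected HepG2 cells after 24 h chemical exposure. Activity fitted bidirectionally relative to DMSO negative control.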

Assay [4] is described as follows: ATG_M_06_CIS: Attagene CIS-FACTORIAL HepG2 Assay for M06 Transcription Factor (Internal Marker) (AID 2282950). The following applies: HepG2 Attagene CIS-FACTORIAL M06 internal marker reporter; actives raise or lower the signal. In a few lines:
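Steps: transfect HepG2 with multiplexed cis-element reporter constructs; dose chemical 24 h; extract RNA with DNase treatment; reverse-transcribe, PCR-amplify, 6-FAM label, HpaI digest; separate fragments by capillary electrophoresis. Activity fitted both directions versus DMSO.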

The target of assay [5] is Hepatocyte nuclear factor 6 (Homo sapiens) (UniProt Q9UBC0). Nature of the assay: ATG_HNF6_CIS: Attagene CIS-FACTORIAL HepG2 Assay for human Hepatocyte Nuclear Factor 6 (HNF6) (AID 2282952). The following applies: HepG2 Attagene cis-factorial HNF6 reporter transcription; actives raise or lower the signal. The procedure, abridged: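 Reporter mRNA induction or loss in HepG2 after 24 h exposure; transient cis-MRTU transfection; fragments quantified by capillary electrophoresis; bidirectional analysis, DMSO as negative control.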
Hepatocyte nuclear factor 6 (Homo sapiens), sequence (Q9UBC0 whole entry, looked up, the tested form may be a part): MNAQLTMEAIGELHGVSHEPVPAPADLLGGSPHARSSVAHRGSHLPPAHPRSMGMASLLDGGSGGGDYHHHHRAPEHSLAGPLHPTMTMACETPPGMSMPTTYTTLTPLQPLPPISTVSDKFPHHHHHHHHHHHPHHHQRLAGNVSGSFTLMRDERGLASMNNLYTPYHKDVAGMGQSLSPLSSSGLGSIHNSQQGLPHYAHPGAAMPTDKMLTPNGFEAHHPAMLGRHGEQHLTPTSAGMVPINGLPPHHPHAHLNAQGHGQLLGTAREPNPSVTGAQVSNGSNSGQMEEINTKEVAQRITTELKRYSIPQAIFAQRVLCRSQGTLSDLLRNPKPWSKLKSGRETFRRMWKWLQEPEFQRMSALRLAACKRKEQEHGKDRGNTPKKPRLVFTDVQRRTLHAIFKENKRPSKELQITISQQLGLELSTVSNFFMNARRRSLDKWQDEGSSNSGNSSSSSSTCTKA

The nature of assay [6]: ATG_MRE_CIS: Attagene CIS-FACTORIAL HepG2 Assay for human Metal Responsive Element (MRE) (AID 2282954). The note with it: HepG2 MRE cis-reporter transcription, Attagene multiplex; actives raise or lower the signal. In a few lines:
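HepG2 cells transiently transfected with multiple cis-element reporter units measure endogenous MTF1-driven transcription. After 24 h compound exposure, reporter mRNA is quantified by RT-PCR with 6-FAM labelling, HpaI digestion and capillary electrophoresis; bidirectional fits versus DMSO.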

Assay [7] is described as follows: ATG_PBREM_CIS: Attagene CIS-FACTORIAL HepG2 Assay for human Phenobarbital-responsive Enhancer Module (PBREM) (AID 2282955). The note with it: HepG2 PBREM cis-reporter, Attagene multiplexed transcription; actives raise or lower the signal. The procedure, abridged: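 Fluorescence of labelled reporter cDNA fragments, resolved by capillary electrophoresis, gives mRNA induction in transfected HepG2 cells treated for 24 h; DMSO serves as negative control and baseline.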

Assay [8] in a line: ATG_PXRE_CIS: Attagene CIS-FACTORIAL HepG2 Assay for human Pregnane X Receptor Element (PXRE) (AID 2282957). The note with it: HepG2 Attagene CIS-FACTORIAL PXRE reporter, mRNA; actives raise or lower the signal. In a few lines: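 Transiently transfected HepG2 cells were dosed and incubated for 24 h. RNA was then isolated, DNase-treated, reverse-transcribed and reporter sequences amplified. Labeled, HpaI-digested fragments were quantified by capillary electrophoresis against DMSO.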

The nature of assay [9]: ATG_Sox_CIS: Attagene CIS-FACTORIAL HepG2 Assay for human SRY-box transcription factor (SOX) (AID 2282960). The note with it: HepG2 Attagene cis-factorial SOX reporter, mRNA; actives raise or lower the signal. The procedure, abridged: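 Transient MRTU transfection of HepG2; 24 h compound incubation; TriZol RNA, oligo(dT) RT, PCR, 6-FAM primer extension, HpaI cut, CE. Bidirectional fit, DMSO = baseline.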

The target of assay [10] is Transcription factor Sp1 (Homo sapiens) (UniProt P08047). Nature of the assay: ATG_Sp1_CIS: Attagene CIS-FACTORIAL HepG2 Assay for human Specificity Protein 1 (Sp1) (AID 2282961). The following applies: HepG2 Sp1 cis-reporter transcription, actives raise or lower the signal. The procedure, abridged:
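Endogenous Sp1 activity was gauged in human liver HepG2 cells bearing transfected reporter units under a cis-regulating promoter. After 24 h dosing, reporter mRNA was quantified by RT-PCR with capillary electrophoresis, and activity fitted bidirectionally versus DMSO.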

Assay [11] can be described thus: ATG_SREBP_CIS: Attagene CIS-FACTORIAL HepG2 Assay for human Sterol Regulatory Element Binding (SREBP) (AID 2282962). The following applies: HepG2 Attagene cis-factorial SREBP reporter, mRNA; actives raise or lower the signal. In a few lines:
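HepG2 cells transiently transfected with multiplexed cis-promoter reporter units sensing endogenous transcription factors; reporter mRNA measured 24 h after dosing by RT-PCR, 6-FAM labeling, HpaI digestion and capillary electrophoresis. Bidirectional fit versus DMSO.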

For assay [12], the target named is Signal transducer and activator of transcription 3 (Homo sapiens) (UniProt P40763). Nature of the assay: ATG_STAT3_CIS: Attagene CIS-FACTORIAL HepG2 Assay for human Signal Transducer and Activator of Transcription 3 (STAT3) (AID 2282963). The following applies: HepG2, Attagene cis-factorial STAT3 reporter transcription; actives raise or lower the signal. In a few lines:
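HepG2 cells transiently transfected with cis-element-driven multiple reporter transcription units; after 24 h chemical exposure, reporter mRNA measured by RT-PCR, 6-FAM primer-extension labelling, HpaI digestion and capillary electrophoresis. Bidirectional fitting versus DMSO baseline.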

Assay [13] is described as follows: ATG_TA_CIS: Attagene CIS-FACTORIAL HepG2 Assay for human TA Basal Promoter (AID 2282964). The note with it: HepG2 Attagene CIS-factorial TA basal promoter reporter; actives raise or lower the signal. The procedure, abridged: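 Steps: transfect HepG2 with MRTUs; dose 24 h; isolate RNA, DNase-treat, reverse-transcribe; PCR and FAM-label reporter cDNA; digest with HpaI 2h at 37 C; run capillary electrophoresis. Activity fitted both directions against DMSO.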

The target in assay [14] is Paired box protein Pax-6 (Homo sapiens) (UniProt P26367). Nature of the assay: ATG_Pax6_CIS: Attagene CIS-FACTORIAL HepG2 Assay for human Paired Box 6 (PAX6) (AID 2282956). The following applies: HepG2 CIS-FACTORIAL PAX6 reporter transcription, RNA readout; actives raise or lower the signal. The procedure, abridged:
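HepG2 cells transiently transfected with cis-promoter-driven multiplexed reporter units sensing endogenous transcription factor activity; 24 h chemical exposure. Reporter mRNA quantified by RT-PCR, 6-FAM labelling, HpaI digestion and capillary electrophoresis; bidirectional fit versus DMSO baseline.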

A short description of assay [15]: ATG_PPRE_CIS: Attagene CIS-FACTORIAL HepG2 Assay for human Peroxisome Proliferator-activated Response Element (PPRE) (AID 2282958). The following applies: HepG2 PPRE cis-element reporter, Attagene transcription factor profiling; actives raise or lower the signal. The procedure, abridged:
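Cells are first transfected transiently with the multiplexed reporter library, then dosed for 24 h. Total RNA is reverse-transcribed, amplified, fluorescently end-labeled and HpaI-cut before capillary electrophoresis; activity is fitted bidirectionally against DMSO controls.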

Assay [16] is described as follows: ATG_RORE_CIS: Attagene CIS-FACTORIAL HepG2 Assay for human RAR-related Orphan Receptor Element (RORE) (AID 2282959). The note with it: HepG2 Attagene cis-factorial RORE reporter, mRNA; actives raise or lower the signal. In a few lines:
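Cells were HepG2 carrying transfected cis-regulated reporter constructs, dosed for 24 hours. Total RNA was reverse-transcribed and reporter cDNA amplified, fluorescently labeled and sized by capillary electrophoresis. Activity was fitted bidirectionally relative to DMSO.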

In assay [17] the target is Hypoxia-inducible factor 1-alpha (Homo sapiens) (UniProt Q16665). Nature of the assay: ATG_HIF1a_CIS: Attagene CIS-FACTORIAL HepG2 Assay for human Hypoxia Inducible Factor 1 (HIF1A) (AID 2282951). The following applies: HepG2 Attagene cis-factorial HIF1a reporter transcription; actives raise or lower the signal. In a few lines: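 Measures endogenous transcription-factor activity through cis-regulated reporter mRNA in HepG2. Cells dosed 24 h; transcripts quantified by RT-PCR with 6-FAM-labelled products separated by capillary electrophoresis; DMSO serves as negative control.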
Hypoxia-inducible factor 1-alpha (Homo sapiens), sequence (Q16665 whole entry, looked up): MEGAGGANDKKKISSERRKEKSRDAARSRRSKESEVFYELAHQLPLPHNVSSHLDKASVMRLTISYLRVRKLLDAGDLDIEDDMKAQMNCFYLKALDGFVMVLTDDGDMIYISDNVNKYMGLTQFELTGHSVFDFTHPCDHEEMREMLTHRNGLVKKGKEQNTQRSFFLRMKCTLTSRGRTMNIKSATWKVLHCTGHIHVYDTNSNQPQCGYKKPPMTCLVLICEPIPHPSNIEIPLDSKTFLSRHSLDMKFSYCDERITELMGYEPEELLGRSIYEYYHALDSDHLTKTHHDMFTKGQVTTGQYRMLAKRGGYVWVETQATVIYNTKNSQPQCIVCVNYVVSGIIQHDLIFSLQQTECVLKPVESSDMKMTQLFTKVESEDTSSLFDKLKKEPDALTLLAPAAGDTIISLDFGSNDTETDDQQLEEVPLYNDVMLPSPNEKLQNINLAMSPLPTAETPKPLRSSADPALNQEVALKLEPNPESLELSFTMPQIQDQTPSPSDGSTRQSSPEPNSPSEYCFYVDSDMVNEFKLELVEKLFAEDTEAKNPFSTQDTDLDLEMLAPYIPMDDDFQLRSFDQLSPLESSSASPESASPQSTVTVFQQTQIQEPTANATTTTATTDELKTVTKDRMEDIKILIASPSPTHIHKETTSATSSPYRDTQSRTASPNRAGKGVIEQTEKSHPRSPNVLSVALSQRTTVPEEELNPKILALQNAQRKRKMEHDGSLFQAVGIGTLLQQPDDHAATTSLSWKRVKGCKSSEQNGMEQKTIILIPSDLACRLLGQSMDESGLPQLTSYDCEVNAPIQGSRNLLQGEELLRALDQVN

In assay [18] the target is Heat shock factor protein 1 (Homo sapiens) (UniProt Q00613). Kind of assay: ATG_HSE_CIS: Attagene CIS-FACTORIAL HepG2 Assay for human Heat Shock Transcription Factor 1 (HSE) (AID 2282953). The following applies: HepG2 HSE cis-reporter, Attagene RNA transcription; actives raise or lower the signal. The procedure, abridged:
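Cells were transfected with cis-element-driven reporter constructs, dosed for 24 h, then total RNA was reverse-transcribed and reporter cDNA amplified, FAM-labelled and digested with HpaI. Fragments were resolved by capillary electrophoresis; gain or loss was fitted against DMSO.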

The nature of assay [19]: ATG_TCF_b_cat_CIS: Attagene CIS-FACTORIAL HepG2 Assay for human T-Cell-Factor with beta-catenin (TCF/b-cat) (AID 2282965). The following applies: HepG2 TCF/beta-catenin cis-reporter transcription, actives raise or lower the signal. The procedure, abridged:
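In this cis-format system, transfected HepG2 cells report endogenous transcription factor activity. Readout after 24 h exposure is reporter transcript abundance from RT-PCR and capillary electrophoresis, analysed for gain or loss of signal versus DMSO.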

Signal transducer and activator of transcription 3 (Homo sapiens), sequence (P40763 whole entry, looked up): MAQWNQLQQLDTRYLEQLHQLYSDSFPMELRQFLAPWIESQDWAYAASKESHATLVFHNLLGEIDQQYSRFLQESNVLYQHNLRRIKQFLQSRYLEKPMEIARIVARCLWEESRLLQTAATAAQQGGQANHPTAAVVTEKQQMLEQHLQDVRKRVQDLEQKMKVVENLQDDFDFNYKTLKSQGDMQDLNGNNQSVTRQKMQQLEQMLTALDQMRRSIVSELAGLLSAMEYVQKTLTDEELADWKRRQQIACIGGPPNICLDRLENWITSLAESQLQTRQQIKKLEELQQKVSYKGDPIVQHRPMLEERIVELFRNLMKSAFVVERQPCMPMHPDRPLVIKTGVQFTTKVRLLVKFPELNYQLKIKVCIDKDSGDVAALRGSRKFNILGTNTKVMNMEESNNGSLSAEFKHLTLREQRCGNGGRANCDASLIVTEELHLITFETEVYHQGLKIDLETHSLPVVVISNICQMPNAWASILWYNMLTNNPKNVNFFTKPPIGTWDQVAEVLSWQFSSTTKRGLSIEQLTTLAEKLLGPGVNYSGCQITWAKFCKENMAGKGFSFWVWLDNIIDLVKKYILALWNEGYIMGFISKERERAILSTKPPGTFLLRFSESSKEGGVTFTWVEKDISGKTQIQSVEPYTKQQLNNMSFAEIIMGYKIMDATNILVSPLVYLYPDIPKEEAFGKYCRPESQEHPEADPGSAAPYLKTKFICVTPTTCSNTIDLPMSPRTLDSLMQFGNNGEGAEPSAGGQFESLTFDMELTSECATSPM
Heat shock factor protein 1 (Homo sapiens), sequence (Q00613 whole entry, looked up, the tested form may be a part): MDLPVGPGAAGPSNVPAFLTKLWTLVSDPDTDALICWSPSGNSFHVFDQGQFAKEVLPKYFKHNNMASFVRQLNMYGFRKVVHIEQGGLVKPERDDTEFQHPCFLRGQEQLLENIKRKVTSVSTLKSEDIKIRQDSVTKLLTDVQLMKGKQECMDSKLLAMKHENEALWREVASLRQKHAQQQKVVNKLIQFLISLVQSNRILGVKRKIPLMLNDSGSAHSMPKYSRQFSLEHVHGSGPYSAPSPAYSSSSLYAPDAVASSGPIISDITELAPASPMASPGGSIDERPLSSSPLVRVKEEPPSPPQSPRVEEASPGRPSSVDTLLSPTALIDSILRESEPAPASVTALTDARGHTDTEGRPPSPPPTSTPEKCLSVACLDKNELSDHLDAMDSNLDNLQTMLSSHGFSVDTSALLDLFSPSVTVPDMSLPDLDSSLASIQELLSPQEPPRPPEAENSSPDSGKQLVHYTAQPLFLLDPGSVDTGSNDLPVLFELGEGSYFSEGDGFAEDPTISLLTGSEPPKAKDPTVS
Transcription factor Sp1 (Homo sapiens), sequence (P08047 whole entry, looked up): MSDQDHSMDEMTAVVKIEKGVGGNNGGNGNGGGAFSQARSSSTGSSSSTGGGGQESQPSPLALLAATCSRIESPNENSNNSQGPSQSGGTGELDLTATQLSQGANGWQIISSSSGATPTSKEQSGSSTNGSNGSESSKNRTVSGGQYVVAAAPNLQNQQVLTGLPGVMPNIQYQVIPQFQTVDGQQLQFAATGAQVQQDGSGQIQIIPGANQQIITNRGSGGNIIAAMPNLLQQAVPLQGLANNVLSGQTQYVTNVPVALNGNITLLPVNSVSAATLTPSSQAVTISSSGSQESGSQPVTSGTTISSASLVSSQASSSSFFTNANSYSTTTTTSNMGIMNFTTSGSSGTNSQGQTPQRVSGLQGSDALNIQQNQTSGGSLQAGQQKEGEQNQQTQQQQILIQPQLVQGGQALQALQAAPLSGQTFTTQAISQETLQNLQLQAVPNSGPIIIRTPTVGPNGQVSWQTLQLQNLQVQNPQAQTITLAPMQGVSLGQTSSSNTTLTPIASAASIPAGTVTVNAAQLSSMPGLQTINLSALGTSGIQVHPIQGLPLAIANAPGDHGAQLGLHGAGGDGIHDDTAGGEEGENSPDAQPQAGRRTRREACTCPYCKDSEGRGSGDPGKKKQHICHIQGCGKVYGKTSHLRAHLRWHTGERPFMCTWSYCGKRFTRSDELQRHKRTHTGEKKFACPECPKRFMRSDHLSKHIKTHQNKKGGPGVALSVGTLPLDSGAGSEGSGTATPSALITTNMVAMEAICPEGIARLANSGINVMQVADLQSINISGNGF
Paired box protein Pax-6 (Homo sapiens), sequence (P26367 whole entry, looked up): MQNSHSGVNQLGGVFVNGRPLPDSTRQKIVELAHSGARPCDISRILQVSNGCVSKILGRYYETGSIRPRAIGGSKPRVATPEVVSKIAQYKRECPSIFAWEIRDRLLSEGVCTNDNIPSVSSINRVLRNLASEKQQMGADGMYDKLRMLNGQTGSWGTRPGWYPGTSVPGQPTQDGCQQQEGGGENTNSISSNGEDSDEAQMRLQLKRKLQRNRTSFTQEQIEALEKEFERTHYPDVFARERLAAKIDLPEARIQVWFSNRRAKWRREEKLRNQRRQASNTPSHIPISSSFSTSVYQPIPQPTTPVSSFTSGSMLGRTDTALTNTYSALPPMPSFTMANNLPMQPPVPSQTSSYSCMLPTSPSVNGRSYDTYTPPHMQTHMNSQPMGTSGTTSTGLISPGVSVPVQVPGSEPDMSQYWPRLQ

Consider `N#Cc1cscn1`, for which the molecule was classed as inactive in assay [1], in assay [2], in [3], in [4], in [5] and in assay [6]. Moreover, the outcome in assay [7], in assay [9], in [10], in assay [11], in assay [12] and in [13] was inactive. For the same molecule, the concentration at half-maximal activity (AC50) (usually the concentration giving half of the maximal activity seen) in assay [8] was 71.7 µM (active).

Regarding `O=C(O)CCCCCCCCC(=O)O`, the molecule was classed as inactive in assay [1], in assay [2], in [3], in [4], in [5] and in assay [6]. For the same molecule, the outcome in assay [7], in [14], in assay [8], in [15], in assay [16] and in assay [9] was inactive. For the same molecule, the call in [10], in [11], in [12] and in assay [13] was inactive.

On to `CCCCCCCCCCCCCCN(CCO)CCO`, for which the result in assay [1], in assay [2], in [3], in [17], in [5] and in assay [18] was inactive. The molecule was called inactive in assay [6], in [7], in [14], in [15], in [16] and in assay [9]. Moreover, the molecule was called inactive in assay [12], in assay [13] and in [19]. The figures for the concentration at half-maximal activity (AC50) in [8], in assay [10] and in assay [11] were 2.92 µM (active), 11.1 µM (active) and 7.35 µM (active), respectively.

For `CCCCCCOC(=O)C(C)C`, the result in [1], in assay [2], in assay [3], in assay [4], in assay [17] and in [5] was inactive. The result in assay [18], in [6], in assay [14], in assay [8], in assay [15] and in assay [16] was inactive. Further, the molecule was classed as inactive in [9], in assay [10], in assay [11], in [12] and in assay [13].

Turning to `OCCc1ccccc1`, the outcome in assay [1], in assay [2], in assay [3], in assay [4], in assay [17] and in assay [5] was inactive. Besides, the molecule was called inactive in assay [6], in assay [14], in [8], in assay [15], in [9] and in assay [10]. Besides, the outcome in [12], in assay [13] and in assay [19] was inactive.

For the molecule `Clc1ccc(C(c2ccccc2Cl)C(Cl)Cl)cc1` (centres undefined), the AC50 is 43.8 µM (active) in assay [1]; 60.9 µM (active) in [2]; 171 µM (active) in assay [6]; 1.5 µM (active) in assay [8]; 31.9 µM (active) in [15]; 27.3 µM (active) in [16]. Besides, the concentration at half-maximal activity (AC50) in assay [9] was 182 µM (active); in [10], 52.7 µM (active); in [12], 161 µM (active); in [19] it was 59.9 µM (active). Besides, the result in [3], in [4], in assay [5], in [18], in [7] and in assay [14] was inactive. The result in [11] and in assay [13] was inactive.

Take `C=CC(=O)OCCCC`: the outcome in assay [1], in assay [2], in assay [3], in assay [4], in assay [17] and in assay [5] was inactive. The outcome in [18], in [6], in assay [8], in assay [16], in assay [9] and in assay [10] was inactive. Besides, the molecule was called inactive in assay [11], in assay [12], in assay [13] and in [19].

In the case of `CCC1(C)NC(=O)NC1=O` (centres undefined), the call in assay [1], in assay [2], in assay [3], in [4], in assay [17] and in assay [5] was inactive. Moreover, the molecule was classed as inactive in assay [6], in assay [14], in assay [8], in assay [15], in [9] and in assay [10]. For the same molecule, the molecule was classed as inactive in assay [11], in assay [12], in assay [13] and in [19].
